These results are taken from PubChem BioAssay AID1578 (Sanford-Burnham Center for Chemical Genomics, 2009).

In all, about 290,000 compounds went through this assay and about 3,000 (1%) were called active. For the sample, actives were picked, then their nearest neighbours and some compounds at random. Unmarked numbers belong to inactive results. Cut-off read from the data, not from the text of the source: active = inhibition mostly above about 36% (no sharp cut-off); inactive = mostly below about 34%.

The nature of this experiment: inhibition of NOD1-driven NF-kB reporter – cell-based, luminescence, uHTS, primary screen (AID 1578).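 Note: HEK-293T reporter cells stimulated with the NOD1 agonist gamma-tri-DAP.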 The following applies: NOD1-driven NF-kB luciferase reporter cells, at 4 µM, active compounds read high.
On to `FC(F)(F)c1cccc(-c2ccc(/C=N/Nc3nncc(-c4ccccc4)n3)o2)c1`, for which the inhibition was -58.3%.

As to `O=c1c(Cc2ccc(F)cc2)c(O)ccn1C1CCCCC1`, the inhibition was -17.4%.

In the case of `COc1ccc(N2C(=O)c3ccc(C(=O)Nc4cc(OC)ccc4OC)cc3C2=O)cc1`, the inhibition was -3.6%.

In the case of `O=[N+]([O-])c1ccc(S(=O)(=O)N/N=C/c2ccco2)cc1`, the inhibition is -34.8%.

Regarding `CN(Cc1ccccc1)C(=O)c1cc(=O)[nH]c2ccccc12`, the inhibition was 6.3%.

Consider `N#C/C(=C\c1cc([N+](=O)[O-])ccc1Cl)C(N)=O`, for which the inhibition is -44.7%.

Regarding `Nn1c(Cc2ccccc2)n[nH]c1=S`, the inhibition is -24.7%.

Take `Cc1ccc(S(=O)(=O)/N=C(\CN2CCCCC2)N2CCOCC2)cc1`: the inhibition was 10.8%.

For `O=c1cc(-c2c(F)c(F)c(F)c(F)c2F)oc2c(F)c(F)c(F)c(F)c12`, the inhibition is 98.7% (active).

For the molecule `COc1ccc(/C=N/NC(=O)c2cc(C(C)(C)C)[nH]n2)cc1COc1ccc(F)cc1F`, the inhibition was 44.1% (active).

`Clc1ccc(-n2ncc3c(N4CCCC4)ncnc32)cc1`: the inhibition was 39.9%.

With `O=C(Nc1ccc(OC(F)(F)F)cc1)Nc1cccc([N+](=O)[O-])c1`, the inhibition is 75.1% (active).

As to `O=C(NCC1CC1)NC(=O)c1c(F)cccc1Cl`, the inhibition was -15.8%.

Turning to `CCOC(=O)N1CCN(C(=O)CN(C2CCCCC2)S(=O)(=O)c2c(C)cc(C)cc2C)CC1`, the inhibition is -2.2%.

Regarding `O=C(NCc1ccc2c(c1)OCO2)c1nc(S(=O)(=O)Cc2ccccc2)ncc1Cl`, the inhibition was 16.2%.

For `CCOc1cc(C(c2c(C)[nH][nH]c2=O)c2c(C)[nH][nH]c2=O)cc(Cl)c1O`, the inhibition was 7.7%.

As to `COc1ccc(CCN2C(=NC(=O)C(C)C)SC3CS(=O)(=O)CC32)cc1OC` (stereo unspecified), the inhibition was -10.6%.

As for `Cc1ccc(CNC(=O)/C=C/c2ccc(Br)o2)cc1`, the inhibition is -7.4%.

With `CCCC[C@@H]1CNC(=S)N1CCC12CC3CC(CC(C3)C1)C2`, the inhibition was -25.1%.

As for `CC1=C(C(=O)OCc2ccccc2)C(c2ccccc2Cl)NC(=O)N1CCCC(=O)O` (stereo unspecified), the inhibition was 17.1%.

With `c1cc2c(cc1C1=NNC(=NC3CC3)SC1)OCCO2`, the inhibition is 96.6% (active).

Turning to `Cc1c(Cl)cccc1NC(=O)NNC(=O)CCc1ccccc1`, the inhibition was 28%.

Regarding `CCC1=Nc2cc(C(=O)NCC3CCCO3)ccc2Sc2ccc(Cl)cc21` (stereo unspecified), the inhibition is 1%.

`O=C(O)CCCCCCC1C(=O)NC(=O)N1CCC(O)C1CCCCC1` (stereo unspecified): the inhibition was 75.2% (active).

`Cc1cc(Nc2ccccc2)nc(NCc2ccccc2)n1`: the inhibition is 52.7%.

In the case of `CC(C)CC(NC(=O)C1CCC(C)CC1)C(=O)N1CCN(c2ccccn2)CC1` (stereo unspecified), the inhibition was 0.1%.

On to `Cc1nc(N2CCOCC2)nc(OCCN(C)C)c1[N+](=O)[O-]`, for which the inhibition was -6.3%.

As for `O=C(CN1CCCc2ccccc21)NC(=O)NCc1ccccc1`, the inhibition was -4.3%.

In the case of `Cc1nnnn1/C(=C\c1ccccc1)C(=O)OCC(=O)NC(C)(C)C`, the inhibition is 91.3% (active).

As to `CC(=O)C1=C(O)C(=O)N(Cc2ccccc2)C1c1ccco1` (stereo unspecified), the inhibition is -9.8%.

Turning to `CN(C)c1ccc(/C=C2\SC(=O)N(CCc3nnc(N)s3)C2=O)cc1`, the inhibition is 68% (active).

Regarding `Nc1ccc(S(=O)(=O)c2ccc(Cl)cc2)cc1`, the inhibition was 4%.

Turning to `Fc1ccc(COc2ccc(-c3nnco3)cc2)cc1`, the inhibition was -10.4%.

As to `CCCN(CC(=O)Nc1ccc(C(N)=O)cc1)CC(=O)Nc1ccc(F)c(F)c1F`, the inhibition was 38.1% (active).

On to `Cc1ccc(O)c(NC(=O)CSc2ccc(Cl)cc2)c1`, for which the inhibition was 17%.

As for `Cc1ccc2[nH]c3c(c2c1)CCCC3NCCO` (stereo unspecified), the inhibition is -12.6%.

For `Cc1cccc(NC(=S)NNC(=S)NC2CCCCC2)c1C`, the inhibition is -15.3%.

With `COc1ccc(-c2[nH]ncc2CN2CCCC2c2nonc2C)c(F)c1` (stereo unspecified), the inhibition is -55.4%.

Turning to `COc1ccc(Oc2c(C(F)(F)F)oc3cc(OCC(=O)O)ccc3c2=O)cc1`, the inhibition was 4.6%.

For `O=C(c1ccc2nc(-c3ccco3)c(-c3ccco3)nc2c1)N1CCN(c2ccccc2)CC1`, the inhibition is 3.4%.

For the molecule `CC(=O)c1c(O)c2ccccc2n(C)c1=O`, the inhibition was -26%.

For `Nc1nccnc1C(=O)OCC(=O)NNC(=O)c1ccccc1`, the inhibition was -27.6%.

With `C=CCn1c(Sc2nnc(C)s2)nc2c1c(=O)[nH]c(=O)n2C`, the inhibition is -4.6%.

With `CCOC(=O)CC1C(=O)NCCN1C(=O)COc1ccc(C(C)(C)C)cc1` (stereo unspecified), the inhibition was -17.7%.

`CCO[C@H]1OC(C(=O)O)=C[C@@H](c2ccc3c(c2)OCO3)[C@@H]1CCCO`: the inhibition is -10.4%.

Take `COC(=O)Cc1ccc(NC(=O)c2ccc(NC(=O)c3ccco3)cc2)cc1`: the inhibition was -16%.

Take `O=C(NC1CCCc2c1cnn2-c1ccccc1F)c1ccccn1` (stereo unspecified): the inhibition was 20.6%.

For `CCNc1ccc([N+](=O)[O-])cc1`, the inhibition is -1.6%.

In the case of `COc1ccc(S(=O)(=O)C(C#N)c2nc3ccccc3nc2N2CCCC(C)C2)cc1` (stereo unspecified), the inhibition was -10.7%.

Turning to `CCOc1cc(/C=C(/NC(C)=O)C(=O)O)cc(Cl)c1OCc1cccc(Br)c1`, the inhibition was -9.8%.

Regarding `O=C(CN1CCCCC1)NNC(=O)c1cccc(Br)c1`, the inhibition is 5.1%.

Consider `O=C(COC(=O)Cc1cccs1)Nc1ccc(F)c(F)c1F`, for which the inhibition is -10.6%.

Regarding `CC(C)(C)SCCNS(=O)(=O)c1ccc2ccccc2c1`, the inhibition was 7.5%.

As to `O=C(C[n+]1cc(Br)cc(Br)c1)c1ccc(Cl)cc1`, the inhibition is -7.2%.

`COc1ccc(NC(=O)c2cc(-c3cc(Cl)ccc3O)n[nH]2)c(OC)c1`: the inhibition is -3.3%.

`Cc1cc(N/N=C/c2cccc(Cl)c2)nc(-n2nc(C)cc2C)n1`: the inhibition is -0.3%.

As to `O=C1CC(c2cc(F)ccc2F)c2cc3c(cc2N1)CCC3` (stereo unspecified), the inhibition is 64.2% (active).

For the molecule `O=C(COC(=O)c1ccc[nH]c1=O)NCCc1ccc(Cl)cc1Cl`, the inhibition is -4.3%.

Regarding `Cc1nn(C(C)(C)C)c(OC(=O)c2ccc(Br)o2)c1Sc1ccccc1`, the inhibition is 19.3%.

As to `Cc1cc(NC(=O)c2ccccc2)n(-c2nc3ccccc3[nH]2)n1`, the inhibition was -15%.

`CC1(C)CN=C(N(C(=O)Nc2ccccc2)c2ccccc2F)S1`: the inhibition was -4.1%.
